TRPV1 agonist: agonists of human vanilloid receptor 1 (TRPV1) | Q8NER1 | TRPV1-expressing cells, Fluo-8 calcium influx, agonist mode | AID 540275 | activation, % at 8.33 µM | 0.19% of 320,000 active; in the data active means activation above about 80%; inconclusive means between about 30% and that limit
Target sequence (Q8NER1 whole entry, looked up): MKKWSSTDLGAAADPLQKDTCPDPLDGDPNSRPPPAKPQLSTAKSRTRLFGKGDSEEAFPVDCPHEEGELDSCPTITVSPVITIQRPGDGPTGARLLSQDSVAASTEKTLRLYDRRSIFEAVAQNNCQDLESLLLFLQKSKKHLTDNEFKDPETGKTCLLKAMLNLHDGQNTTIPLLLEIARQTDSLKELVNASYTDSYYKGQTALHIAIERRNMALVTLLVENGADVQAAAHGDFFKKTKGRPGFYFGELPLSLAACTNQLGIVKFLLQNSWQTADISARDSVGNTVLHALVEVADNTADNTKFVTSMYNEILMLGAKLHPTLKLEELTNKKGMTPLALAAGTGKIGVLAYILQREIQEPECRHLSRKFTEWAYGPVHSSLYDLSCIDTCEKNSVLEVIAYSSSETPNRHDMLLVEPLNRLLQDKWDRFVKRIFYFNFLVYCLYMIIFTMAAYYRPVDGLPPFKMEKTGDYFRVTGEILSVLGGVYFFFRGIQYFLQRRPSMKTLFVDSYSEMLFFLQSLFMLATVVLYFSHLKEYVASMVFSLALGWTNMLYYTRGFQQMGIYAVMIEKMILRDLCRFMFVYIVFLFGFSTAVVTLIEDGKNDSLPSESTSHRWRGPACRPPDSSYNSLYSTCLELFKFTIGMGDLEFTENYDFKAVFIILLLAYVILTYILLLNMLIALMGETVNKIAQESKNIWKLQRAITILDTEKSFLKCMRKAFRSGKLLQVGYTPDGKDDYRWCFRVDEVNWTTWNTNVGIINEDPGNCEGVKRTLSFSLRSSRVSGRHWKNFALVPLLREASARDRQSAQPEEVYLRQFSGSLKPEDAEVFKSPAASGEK
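Cells expressing TRPV1 were dye-loaded with Fluo-8 and read kinetically: 10 s baseline, 3 min after compound (agonist portion), then 2 min after EC20 capsaicin (allosteric enhancer portion). Calcium-bound dye fluorescence at 480/520 nm.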
hERG WT inh: inhibitors of human wildtype KCNH2 potassium channel | U2OS, BacMam KCNH2, thallium flux FluxOr; hits give low values | Q12809 | activity change, % at 1.84 µM | 0.37% of 340,000 active;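 active means maximum activity change below -70%; inconclusive means maximum activity change between -70% and -50%; inactive means maximum activity change above -50%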
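U2OS cells were transduced with wild-type KCNH2 virus (2.03 x 10^8 / mL) for 4 h at room temperature, then cultured overnight at 37 C. Thallium flux was read with FluxOr dye. Rate constants were normalized to DMSO controls.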
TRPV1 potentiator: potentiators of human vanilloid receptor 1 (TRPV1) | AID 540277 | potentiation, % at 8.33 µM | Q8NER1 | 0.02% of 320,000 active | TRPV1-expressing cells, Fluo-8 calcium influx, capsaicin EC20 potentiation; in the data active means potentiation above about 80%; inconclusive means between about 30% and that limit
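Fluo-8 calcium influx in TRPV1-expressing cells, kinetic read (ex 480/em 520 nm). Compound added and read 3 min for agonist activity, followed by capsaicin at EC20 final and 2 min further read for enhancement.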
KCNH2 3.1 block: blocks the human KCNH2 3.1 channel isoform; 0.95% of 340,000 active; U2OS KCNH2 3.1, thallium flux FluxOr; hits give low values; activity change, % (tested at about 1.8 µM);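 active means maximum activity change below -70%; inconclusive means maximum activity change from -70% to -50%; inactive means maximum activity change above -50%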;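 further: thallium influx rate constant from kinetic fluorescence after stimulation buffer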
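Normalized rate constant (relative to positive and negative DMSO controls) derived from a 2 min kinetic fluorescence read after stimulation; U2OS cells expressing the 3.1 isoform via virus at 1.77 x 10^8 /mL.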
Each line names hits and unclear results; the compound was inactive in the other large screens. Rows were chosen to be rich in hits. Some 1.2% of all compounds tested hit in one or more screens of this group.

CCOc1ccc(CN(C)C(=O)c2cccc(S(=O)(=O)N3CCCC3)c2)cc1OC	none
CCCn1c(N)c(C(=O)CN(C)CC(=O)Nc2cc(C)ccc2C)c(=O)[nH]c1=O	KCNH2 3.1 block -70
COc1ccc(S(=O)(=O)N2CCCCCC2)cc1NC(C)C(=O)Nc1ccc(NC(C)=O)cc1 (stereo unspecified)	none (no result: TRPV1 agonist, TRPV1 potentiator)
CCCCN1C(=O)C(CC(=O)NCc2cccc3ccccc23)CC(C(=O)N(C)C)=C1C (stereo unspecified)	KCNH2 3.1 block -91.2 (no result: TRPV1 agonist, TRPV1 potentiator)
CCOC(=O)c1cc(C)nc(Sc2ccc(C)cc2)c1C#N	none
Cc1sc2ncnc(NCC3(N4CCOCC4)CCCCC3)c2c1C	KCNH2 3.1 block -72
O=C(CCCCn1c(=S)[nH]c2ccsc2c1=O)NCc1ccco1	KCNH2 3.1 block -71
CCCCOc1ccc(C(=O)N/C(=C\c2cccc([N+](=O)[O-])c2)C(=O)OCc2ccco2)cc1	KCNH2 3.1 block -75.5
CC(C)(O)C#Cc1ccc(C(=O)NC2CCCCC2)s1	KCNH2 3.1 block -81
COc1ccccc1C(=O)Nc1ccc(NC(=O)c2ccco2)cn1	none
OCC1(Cc2ccc(Cl)cc2)CCN(CC2CC=CCC2)CC1 (stereo unspecified)	KCNH2 3.1 block -72
O=C(Nc1ccc(Br)cn1)c1ccc(COc2c(F)c(F)cc(F)c2F)o1	none
COC(=O)c1cc(S(=O)(=O)N(C)C2CCCCC2)c[nH]1	KCNH2 3.1 block -120
Cc1nonc1CN(C)C(=O)CC1C(=O)NCCN1Cc1c(F)cccc1Cl (stereo unspecified)	none
Cn1c(N)c(C(=O)COC(=O)c2cncc(Br)c2)c(=O)n(C)c1=O	none
OC(COc1ccc(Cl)cc1)CN1CCN(c2ccccc2)CC1 (stereo unspecified)	none
Oc1c(N=NC(=S)Nc2ccccc2F)c2ccccc2n1Cc1cccc(Cl)c1	none
COc1cc(/C=N/NC(=O)c2ccc(Cl)c(S(N)(=O)=O)c2)ccc1OCC(N)=O	hERG WT inh -142
O=C(c1cc(-c2cccc(O)c2)on1)N1CCCC1	hERG WT inh -227.7, KCNH2 3.1 block -188.2
O=C(NCCCN1CCN(CCCNC(=O)c2cccc(Cl)c2)CC1)c1cccc(Cl)c1	hERG WT inh -100, KCNH2 3.1 block -89
O=C(c1ccc2c(c1)OCO2)C1CCCN(Cc2ccccc2OC(F)F)C1 (stereo unspecified)	none
Cc1ccc(S(=O)(=O)Nc2cc(-c3ccc(Cl)cc3)nn2C)cc1	KCNH2 3.1 block -173.8
CCC(Oc1ccc(Br)cc1Cl)C(=O)Nc1nnc(C2CC2)s1 (stereo unspecified)	none
Cc1nc(N2CCN(c3ccccn3)CC2)c2c(C)c(C(=O)Nc3ccc(F)cc3F)sc2n1	TRPV1 agonist inconclusive, KCNH2 3.1 block -93
COc1ccc(C[C@H]2CN3C(=NC[C@H]3Cc3ccccc3)N2CCNC(=O)c2ccc(C)c(Br)c2)cc1	TRPV1 potentiator inconclusive
O=C(C1=NOC(CNc2ncc(C(F)(F)F)cc2Cl)C1)N1CCOCC1 (stereo unspecified)	TRPV1 agonist 121
Cn1c(N)c(C(=O)COC(=O)c2ccccc2C(F)(F)F)c(=O)n(C)c1=O	KCNH2 3.1 block -92.5 (no result: TRPV1 agonist, TRPV1 potentiator)
O=C(Nc1cccc([N+](=O)[O-])c1)c1[nH]ncc1Cl	TRPV1 potentiator inconclusive
CSc1ccccc1NC(=O)CSc1nnnn1-c1ccccc1SC	none
COc1cc(/C=N/NC(=O)c2cccnc2)ccc1OCC(=O)Nc1ccccc1Cl	KCNH2 3.1 block -97
CCOC(=O)C1(Cc2ccc(Cl)cc2)CCN(CCCn2cccn2)CC1	KCNH2 3.1 block -119
CCCCN1C(=O)c2ccc(C(=O)Nc3ccc(C)c(S(=O)(=O)N(C)C)c3)cc2C1=O	KCNH2 3.1 block -73.6
COc1cccc(COC(=O)c2sc3nc4n(c(=O)c3c2C)CCC4)c1OC	TRPV1 potentiator inconclusive
O=C(O)c1nn(CCOc2cccc(Br)c2)c(=O)c2ccccc12	none
CSc1nc2ccccc2n1C(=O)NC1CCCCC1	none
OCC[C@@H]1C[C@H](O)[C@@H](O)[C@]2(OCCc3ccccc32)O1	none
Cc1cn2c(-c3cccnc3)nnc2s1	KCNH2 3.1 block -76
O=C(CCCn1c(=S)[nH]c2ccsc2c1=O)NCc1ccco1	none
O=C(O)c1cc([N+](=O)[O-])ccc1N1CCC(Cc2ccccc2)CC1	none
COc1cccc(-c2nc(CS(=O)(=O)CC(=O)N3CCCCC3)c(C)o2)c1	TRPV1 agonist inconclusive
COc1cc(SC)ccc1C(=O)Nc1ncc(Cl)cc1Cl	none
O=C(Nc1ccc(N2CCN(C(=O)c3ccc(Cl)cc3)CC2)cc1)c1ccc2c(c1)OCCO2	KCNH2 3.1 block -79
O=C(CCc1nc(-c2ccccc2)no1)NCCc1ccccc1	KCNH2 3.1 block -90.1
CCN(CC)CCN(Cc1cc2cc(C)ccc2[nH]c1=O)C(=O)Nc1ccccc1OC	TRPV1 potentiator 88
CCn1cc(S(=O)(=O)CC(=O)Nc2cc(C)ccc2C)c2ccccc21	KCNH2 3.1 block -117.5 (no result: TRPV1 agonist, TRPV1 potentiator)
CN1C(N)=NC(=O)/C1=C/c1ccc(F)cc1	none
C(#Cc1ccccc1)C[N+]1(CC#Cc2cccc3ccccc23)CCCC1	KCNH2 3.1 block -80
CCNC(=S)N1CCN(c2nc(CC)nc3sc4c(c23)CCCC4)CC1	TRPV1 agonist 83
C[C@H](O)[C@@H]1CN2CCc3c([nH]c4ccccc34)[C@@H]2C[C@@H]1N(C)Cc1cc(Cl)cc(Cl)c1	KCNH2 3.1 block inconclusive (no result: TRPV1 agonist, TRPV1 potentiator)
CCCn1c(S(=O)(=O)O)nc2ccccc21	none
COc1ccc(C[C@@H]2CN3C(=NC[C@@H]3C)N2C[C@H](C)NC(=O)CCC2CCCCC2)cc1	hERG WT inh -129.5, KCNH2 3.1 block -84.3
O=C(CSC(=S)N1CCOCC1)Nc1nc(=O)c2ccccc2s1	none (no result: hERG WT inh, KCNH2 3.1 block)
Oc1ccc(Cl)cc1C1C=C(c2ccc3c(c2)OCO3)NC(c2cc(Br)ccc2F)N1 (stereo unspecified)	none (no result: hERG WT inh, KCNH2 3.1 block)
Cc1ccc(OCC(=O)N2CCN(C(=O)Cc3ccccc3)CC2)cc1	none
COc1cccc(NC(=O)c2cc3ccccc3oc2=O)c1	hERG WT inh -76
C[C@@]12C(=O)N(CC3CCCO3)CC(=O)N1[C@H]1c3cc(Cl)ccc3OC[C@@H]1[C@@H]2c1ccccc1 (stereo partly specified)	KCNH2 3.1 block -93 (no result: TRPV1 agonist, TRPV1 potentiator)
O=C(Nc1cccc(S(=O)(=O)N2CCCCCC2)c1)c1ccc2c(c1)OCO2	TRPV1 agonist inconclusive, KCNH2 3.1 block -84
CCOc1cccc2cc(C(=O)Nc3cc(C)on3)c(=O)oc12	KCNH2 3.1 block -77
COc1ccc(Nc2nc(N3CCOCC3)nc(N3CCOCC3)n2)cc1	none
Cc1cc(O)cc(O)c1/C=N/NC(=O)c1ccc2c(c1)OCCO2	none (no result: TRPV1 agonist, TRPV1 potentiator)
CC(C)OC(=O)CSc1nnc(COc2ccc([N+](=O)[O-])cc2)n1C	none
CCn1c(-c2nn(-c3ccccc3)ccc2=O)n[nH]c1=S	hERG WT inh active
C/C=C(\C)C(=O)NCCN1C2=NC[C@H](Cc3ccccc3)N2C[C@@H]1Cc1ccc(OC)cc1	KCNH2 3.1 block -83.2 (no result: TRPV1 agonist, TRPV1 potentiator)
COc1cc(NC(=O)c2ccc(F)cc2)ccc1NC(=O)c1cc2ccccc2o1	none
CC1CC(C)CN(CCCCOc2ccc([N+](=O)[O-])cc2)C1 (stereo unspecified)	hERG WT inh inconclusive, KCNH2 3.1 block -99
CC1(C)CN(Cc2ccccc2)C(=O)[C@H]1CC(=O)Nc1ccc(Br)cc1	none (no result: TRPV1 agonist, TRPV1 potentiator)
